# Laboratory results taken from PubChem BioAssay AID1942 (Johns Hopkins Ion Channel Center, 2009).
# Among all 2,400 compounds or so, about 580 (24%) were called active. Not all results are given here. A number with no mark means an inactive call.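 How the source made its calls: active means activity change at or above the mean plus 3 SD of buffer wells without dofetilide, per plate; inactive means the rest.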
# Target: Potassium voltage-gated channel subfamily KQT member 2 (Rattus norvegicus) (UniProt O88943)
# Sequence (O88943 whole entry, looked up): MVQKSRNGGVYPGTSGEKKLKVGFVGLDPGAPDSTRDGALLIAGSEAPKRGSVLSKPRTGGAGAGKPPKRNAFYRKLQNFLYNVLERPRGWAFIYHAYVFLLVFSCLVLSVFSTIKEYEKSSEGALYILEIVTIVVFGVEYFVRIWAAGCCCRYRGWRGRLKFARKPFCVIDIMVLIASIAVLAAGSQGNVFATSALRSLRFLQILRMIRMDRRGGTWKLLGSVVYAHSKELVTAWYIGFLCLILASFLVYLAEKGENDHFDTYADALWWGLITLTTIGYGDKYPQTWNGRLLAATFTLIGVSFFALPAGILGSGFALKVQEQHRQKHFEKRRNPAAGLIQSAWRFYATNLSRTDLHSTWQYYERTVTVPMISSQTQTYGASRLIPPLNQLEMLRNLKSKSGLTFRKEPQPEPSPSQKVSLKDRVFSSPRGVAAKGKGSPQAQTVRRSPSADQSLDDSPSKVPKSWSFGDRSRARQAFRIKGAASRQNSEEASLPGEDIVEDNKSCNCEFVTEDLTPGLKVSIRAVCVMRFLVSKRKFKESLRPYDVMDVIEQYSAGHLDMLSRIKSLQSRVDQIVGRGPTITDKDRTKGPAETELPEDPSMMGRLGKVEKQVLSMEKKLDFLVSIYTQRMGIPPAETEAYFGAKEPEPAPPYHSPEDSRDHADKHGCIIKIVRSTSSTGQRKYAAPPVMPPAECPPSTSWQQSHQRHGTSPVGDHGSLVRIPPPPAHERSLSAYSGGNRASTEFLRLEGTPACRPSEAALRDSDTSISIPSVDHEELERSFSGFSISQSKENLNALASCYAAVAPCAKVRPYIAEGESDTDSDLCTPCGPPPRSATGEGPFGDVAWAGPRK
# Assay: rat KCNQ2 channel activation by compounds alone, confirmation, counter-screen for hERG block protector project, cell-based, CHO, FluxOR thallium flux (AID 1942);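 further: normalized value minus buffer-control mean plus three SD of buffer wells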
# Settings: CHO-KCNQ2 cells, FluxOR thallium flux fluorescence; at 10 µM; stronger effect = higher value
row,Compound,"activity change, less the hit threshold"
1,Cc1nc(Oc2ccc(Cl)cc2)c2oc3ccccc3c2n1,-15.6%
2,COc1ccccc1C(=O)NNC(=O)C(=O)NCc1ccccc1,18.8% (active)
3,Cc1ccccc1NC(=O)C(=O)NNC(=O)COc1ccc2ccccc2c1,33.6% (active)
4,OC(COC(c1ccccc1)c1ccccc1)CN1CCCCC1 (stereo unspecified),-23.9%
5,Cc1ccc(CNC(=O)CN(C(=O)C2(C)CC(=O)N=C3C=CC=CN32)c2ccccc2F)cc1 (stereo unspecified),-10.9%
6,Cc1ccc(NC(=O)COc2cccnc2[N+](=O)[O-])cc1S(=O)(=O)N1CCOCC1,-18.2%
7,CC(C)CC(=O)Nc1ccc2c3c(cccc13)CC2,44.7% (active)
8,CCSc1nnc(NC(=O)Cn2cnc3c2c(=O)n(C)c(=O)n3C)s1,-15.7%
9,Cc1ccc(-n2nc(C)c3c2OC(N)=C(C#N)C3c2ccoc2)cc1 (stereo unspecified),-13.7%
10,O=C(CN1CCN(c2ccccc2O)CC1)NC(=O)NCc1ccco1,-18.7%
11,CCC(C)C(NC(=O)C(C)NC(=O)CNC(=O)CNC(=O)OCc1ccccc1)C(=O)OC (stereo unspecified),-19.3%
12,Cc1ccc(C(=O)O)cc1-c1ccc(/C=C2\SC(=O)N(CC(=O)Nc3ccccc3)C2=O)o1,-22%
13,CC(=O)Nc1ccc(S(=O)(=O)N2CCC(NC(=O)c3ccccc3)CC2)cc1,-20.1%
14,COc1cc2c(=O)nc3n(c2cc1OC)C(c1ccccc1)N=C(N)N3 (stereo unspecified),-18.8%
15,COc1ccccc1NC(=O)C1CCCN1C(=O)NCc1ccccc1 (stereo unspecified),-24.2%
16,Fc1cccc2sc(Nc3nnc(-c4ccccc4)o3)nc12,79.5% (active)
17,CC/C(=N\NC(=S)Nc1cccc(C)c1)c1ccccc1,-13%
18,CCc1nnc(NC(=O)C2CCCCN2S(=O)(=O)c2ccccc2)s1 (stereo unspecified),-11.7%
19,CCn1c(=O)c(-[n+]2ccccc2)c(O)c2ccccc21,-27.1%
20,CC1(C)CC(NC(=O)c2ccc(Cl)cc2Cl)CC(C)(C)N1,-23.3%
21,CC(C)CCNC(=O)CCc1nnc(Cc2c[nH]c3ccccc23)o1,-15.1%
22,COCCCn1c(=S)[nH]c2c(sc3ccccc32)c1=O,-11.4%
23,O=C(NC(=S)Nc1ccccc1N1CCCC1)c1ccco1,11.2% (active)
24,CCC(=O)Nc1cc(=O)[nH]c2ncnn12,-13.1%
25,O=C(CCc1ccccc1)Nc1nnc(-c2ccccn2)o1,-17.4%
26,O=C(CCN1C(=O)/C(=C/c2cccs2)SC1=S)Nc1cccc(C(=O)O)c1,-22.7%

row,Compound,"activity change, less the hit threshold"
1,O=C(NC(=S)N1CCCC1)c1ccc(Cl)cc1,4.3% (active)
2,O=c1cc(-c2ccccc2)cc(-c2ccccc2)n1O,57.6% (active)
3,C/C(=N\O)C1CC(CC(=O)O)C1(C)C (stereo unspecified),-14.4%
4,N=c1sccn1CC(=O)Nc1ccccc1Cc1ccccc1,-16.3%
5,Cc1ccc(NC(=S)NC(=O)c2cncc(Br)c2)cc1Cl,-17.8%
6,CC(C)CN1C(=O)/C(=C/c2ccco2)NC1=S,-20.7%
7,CCC(C)NC(=O)CSc1ncnc2sccc12 (stereo unspecified),-14.8%
8,COC(=O)CSc1nc(N2CCCCC2)c2c(c1C#N)CCCC2,-6.4%
9,O=C(COc1ccc(Cl)cc1Cl)NC(=S)N1CCCc2ccccc21,-13.8%
10,O=C(NC(=S)N1CCN(c2ccc(Cl)cc2[N+](=O)[O-])CC1)c1cccs1,2.3% (active)
11,CCC(=O)Nc1cc(-c2nnc(OC)c3ccccc23)ccc1N1CCOCC1,-7.7%
12,CC(C)OC(=O)c1c(NS(=O)(=O)c2ccccc2)sc2c1CCCC2,9.1% (active)
13,Cc1ccc(C(C)NC(=O)c2cccs2)cc1C (stereo unspecified),4% (active)
14,COc1ccc(C(=O)NC2CC3CCCC(C2)N3Cc2ccccc2)cc1 (stereo unspecified),-27.5%
15,Oc1c(N=NC(=S)Nc2ccccc2F)c2ccccc2n1Cc1ccc(Cl)cc1,-13.5%
16,COc1ccccc1/C=C1\SC(=S)N(NS(=O)(=O)c2ccc(C)cc2)C1=O,-24.5%
17,CNC(=O)CSc1nnc(-c2ccco2)n1-c1ccc(C)cc1,-16.3%
18,N#Cc1ccc(-c2ccc(OCC(=O)Nc3cccnc3)cc2)cc1,-9.1%
19,S=C(NCc1ccccc1)NCc1ccccc1Cl,-23.7%
20,C=Cc1ccc(Cn2c(=O)n(CCCOC)c(=O)c3sccc32)cc1,-28.9%
21,CCOc1ccccc1CNC(=O)CNC(=O)c1cccs1,-20.9%
22,O=C(CN1C(=O)c2ccccc2S1(=O)=O)NCCSCc1ccccc1Cl,-15.3%
23,COc1cc(OC)cc(C(=O)NC(=S)N2CCCCCC2)c1,-13.9%
24,CN1C(=O)NC(c2cccc([N+](=O)[O-])c2)C2=C1CC(C)(C)CC2=O (stereo unspecified),-22.1%
25,O=C(NN1C(=O)C2C(c3ccccc3)C=CC(c3ccccc3)C2C1=O)c1cccc(Br)c1 (stereo unspecified),-3.8%
